Screening data as filed in PubChem.
The entries come from a sample that favours hits as a whole.
Tb PYK inh = blocks Trypanosoma brucei pyruvate kinase; Q57TT1; TbPYK enzyme, Kinase-Glo Plus ATP luminescence, 45 min; Potency, µM (series often up to 76.8 µM), inactives show at the highest dose activity, negative = inhibition, actives largely listed as inhibitors; 410,000 tested, 0.12% active; AID 624173; also: potency is read from the fitted curve at half-maximal effect; % is scaled to controls: 0 for no effect and ±100 for the full control effect; nearly all actives have a fitted effect of over 50% in size
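Luminescent Kinase-Glo Plus end-point after 45 min room-temperature reaction of T. brucei pyruvate kinase started with 130 uM ADP (final). Buffer TEA 50 mM pH 7.2 with KCl, MgCl2, BSA, Tween-20; titration-based qHTS with fitted concentration-effect curves.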
Cycloheximide cs = affects cycloheximide protein synthesis inhibition readout, counter-screen; cell reporter, cycloheximide protein synthesis inhibition counterscreen; max response, %; 300,000 tested, 12% active; AID 2314; in the data active = max response mostly above about 13%, no sharp cut-off; inactive = mostly below about 14%; also: read at 38.3 µM for the half of the compounds with a filed dose; 0% is about no effect
LmPK inhibitor = LmPK (Leishmania mexicana) enzyme inhibition; purified LmPK, Kinase-Glo ATP luminescence, 1 h; Potency, µM (highest dose often 57.5 µM), without a hit: at the top dose activity change, negative = inhibition, most hits filed as inhibitors; 290,000 tested, 0.37% active; AID 1721; also: potency is read from the fitted curve at half-maximal effect; % is scaled to controls: 0 for no effect and ±100 for the full control effect
Target sequence (Q27686 whole entry, looked up): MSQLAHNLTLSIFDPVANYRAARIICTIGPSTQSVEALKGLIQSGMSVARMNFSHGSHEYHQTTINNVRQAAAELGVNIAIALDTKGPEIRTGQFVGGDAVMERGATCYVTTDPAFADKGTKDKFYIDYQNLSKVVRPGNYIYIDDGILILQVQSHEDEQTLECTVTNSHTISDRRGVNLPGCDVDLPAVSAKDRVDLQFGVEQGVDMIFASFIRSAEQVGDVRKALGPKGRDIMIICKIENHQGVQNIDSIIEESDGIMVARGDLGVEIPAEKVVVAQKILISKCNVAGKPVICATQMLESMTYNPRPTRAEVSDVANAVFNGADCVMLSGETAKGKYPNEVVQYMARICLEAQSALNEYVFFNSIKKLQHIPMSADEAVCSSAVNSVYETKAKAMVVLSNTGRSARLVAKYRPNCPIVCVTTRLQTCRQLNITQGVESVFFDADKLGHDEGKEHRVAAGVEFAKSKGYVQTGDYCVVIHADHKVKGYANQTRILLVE
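qHTS format; LmPK 0.1 nM; substrates PEP 0.5 mM and ADP 0.1 mM. One-hour room-temperature incubation, then coupled luciferase luminescence; 0.5 nM enzyme wells mark activation.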
Shiga inhibitor = Shiga toxin inhibition | 290,000 tested, 9.2% active | AID 2315 | inhibition, % at 38.7 µM | Vero cells, Shiga toxin protein synthesis inhibition reporter; in the data active = inhibition mostly above about 28%, no sharp cut-off; inactive = mostly below about 43%; also: 0% is about no effect
RE007 growth inh = less growth of the S. pombe RE007 Vpr strain. Potency, µM (top dose mostly 92.2 µM), for inactives: at the highest dose activity change, negative = less growth, most hits filed as inhibitors. 360,000 tested, 0.21% active. S. pombe RE007 Vpr strain, BacTiter-Glo ATP luminescence, 24 h. AID 651644; active = well fitted falling curve with a large enough effect; inconclusive = small, poorly fitted or top-dose-only effect; inactive = no such curve, though single readings can be large or run the other way; also: potency is read from the fitted curve at half-maximal effect; % is scaled to controls: 0 for no effect and ±100 for the full control effect; nearly all actives have a fitted effect of over 50% in size
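Fission yeast RE007 carrying one integrated HIV-1 vpr copy, seeded at OD 0.01 in PMG+AL medium with 23 nL pinned compound. Grown 24 h at 30 degrees; viability read by BacTiter-Glo luminescence after 5 min.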
Giardia FBPA inh = inhibitors of Giardia lamblia fructose-1,6-bisphosphate aldolase | A8B2U2 | purified Giardia FBPA | Potency, µM (doses to about 59.6 µM), without a hit: top-dose activity, negative = inhibition, hits mostly inhibitors | 290,000 tested, 0.71% active | AID 2451; also: potency is read from the fitted curve at half-maximal effect; % is scaled to controls: 0 for no effect and ±100 for the full control effect; nearly all actives have a fitted effect of over 55% in size
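40 nM FBPA preincubated 10 min at RT with compound (up to 57.5 uM final), then substrate plus GAPDH/TPI/NAD/arsenate coupling and diaphorase/resazurin added. Fluorescence read after 20 min at RT, 525/598 nm.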
The depositor's hits bear a star; [ ] = another dose, or the depositor's remark. Unless noted, calls follow the shape of the dose curve; as a rule, active = well fitted curve in the direction sought with a large enough effect; inconclusive = small, poorly fitted or top-dose-only effect, or another doubt; inactive = no such curve, though single readings can be large; an effect the other way counts as inactive or inconclusive.

`O=C(Nc1ccccn1)Nc1ccccc1Cl` gave Tb PYK inh 1%, Cycloheximide cs 32*, LmPK inhibitor 0%, Shiga inhibitor 50*, RE007 growth inh -8% and Giardia FBPA inh -1%.
For COc1nc(NCCO)nc(Nc2ccccc2F)n1 the results were Tb PYK inh 0%, Cycloheximide cs 34*, LmPK inhibitor 0%, Shiga inhibitor 83*, RE007 growth inh 5% and Giardia FBPA inh 4%.
`Cc1ccc(C(=O)COc2ccc3c(C)cc(=O)oc3c2)cc1` gave Tb PYK inh -13%, Cycloheximide cs -2, LmPK inhibitor 4%, Shiga inhibitor -5, RE007 growth inh -8% and Giardia FBPA inh 0%.
Cc1ccc(Nc2nc(CSc3nnc(-c4ccc(F)cc4)n3C)cs2)cc1 was read as Tb PYK inh 3%, Cycloheximide cs 32*, LmPK inhibitor 2%, Shiga inhibitor 123*, RE007 growth inh -18% and Giardia FBPA inh -4%.
`COc1ccc(-n2nc(C(=O)NCC(=O)N3CCOCC3)c3ccccc3c2=O)cc1OC` gave Tb PYK inh -3%, Cycloheximide cs -2, LmPK inhibitor 8%, Shiga inhibitor -8, RE007 growth inh -1% and Giardia FBPA inh -2%.
C/C(=N\NC(=O)c1csc(C)c1C)c1ccco1 was read as Tb PYK inh -23%, Cycloheximide cs 37*, LmPK inhibitor 14µM*, Shiga inhibitor 62*, RE007 growth inh 3% and Giardia FBPA inh -10%.
For CCCCc1ccc(N2C(=NC(=O)C3CCCO3)SC3CS(=O)(=O)CC32)cc1 (stereo not given) the results were Tb PYK inh -2%, Cycloheximide cs -2, LmPK inhibitor 3%, Shiga inhibitor -12 and RE007 growth inh 0%.
`COc1ccccc1CNC(=O)C1CCN(C2=NS(=O)(=O)C(c3ccc(C)c(C)c3)=C2C)CC1` gave Tb PYK inh 5%.
Cc1nc2cc(NC(=O)c3ccc(Br)s3)ccc2s1 was read as Tb PYK inh 5%, Cycloheximide cs 63*, LmPK inhibitor -9%, Shiga inhibitor 117* and RE007 growth inh -17%.
Screening COc1ccc(S(=O)(=O)NCCc2csc3nc(-c4cccc(C)c4)nn23)cc1F returned Tb PYK inh -3%.
Screening CCCCn1c(-c2cccs2)nc2nc3ccccc3nc21 returned Tb PYK inh 4%, Cycloheximide cs 11, LmPK inhibitor 10%, Shiga inhibitor 25 and RE007 growth inh -14%.
`Cc1cc(C)c2nc(N)sc2c1` gave Tb PYK inh -12%, Cycloheximide cs 34*, LmPK inhibitor 3%, Shiga inhibitor 30, RE007 growth inh -27% and Giardia FBPA inh 6%.
`CSc1cccc(NC(=O)c2ccc(Cl)nc2)c1` gave Tb PYK inh 34%, Cycloheximide cs 40*, LmPK inhibitor -1%, Shiga inhibitor 61* and RE007 growth inh -3%.
CCOC(=O)c1c(C)[nH]c(C)c1S(=O)(=O)NCC(=O)Nc1ccc(CC)cc1 was read as Tb PYK inh 0%.
For Oc1ccc(Nc2nc(-c3ccc4ccccc4c3)cs2)cc1 the results were Cycloheximide cs 49*, LmPK inhibitor 5%, Shiga inhibitor 121* and Giardia FBPA inh -25%.
`COC(=O)c1ccc(C(c2c(C)n(C)n(-c3ccccc3)c2=O)c2c(C)n(C)n(-c3ccccc3)c2=O)cc1` gave Tb PYK inh 2%, Cycloheximide cs -1, LmPK inhibitor -5%, RE007 growth inh 0% and Giardia FBPA inh -21%.
For COCc1nnc(NC(=O)CS(=O)(=O)c2ccc(C)cc2)s1 the results were Tb PYK inh 1%, Cycloheximide cs -1, LmPK inhibitor 4%, Shiga inhibitor -2, RE007 growth inh -5% and Giardia FBPA inh -22%.
`COc1ccc(CC(=O)Oc2ccc(F)c(F)c2)cc1S(=O)(=O)N1CCOCC1` gave Tb PYK inh -6% and RE007 growth inh -13%.
Screening CCOC(=O)CCn1nc(-c2ccc(Cl)cc2)cc1N returned Tb PYK inh -4%, Cycloheximide cs 20*, LmPK inhibitor -1%, Shiga inhibitor 29, RE007 growth inh -30% and Giardia FBPA inh 1%.
`N#C/C(=C\c1ccc(Cl)c([N+](=O)[O-])c1)c1ccccn1` gave Tb PYK inh -15%, Cycloheximide cs 12, LmPK inhibitor -14%, Shiga inhibitor -11, RE007 growth inh -10% and Giardia FBPA inh -5%.
